Laboratory results as given in ChEMBL document CHEMBL1201862, “PubChem BioAssay data set” (2004).
Where “and” joins values, the source holds several entries; their conditions need not be identical. Equal entries are not always repeated. About 140 (9.3%) of roughly 1,500 compounds were called active. How the calls were made is not given here. The entries come from a sample that favours actives as a whole.

Experiment: AlphaScreen signal interference with preloaded methylated product, dose response, artefact control for NSD2 inhibitor project, biochemical, cherry-picked samples (AID 1053174);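 further: actives lower the AlphaScreen signal from the preloaded product and count as artifacts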

AbsAC35, active:
Cc1[nH]c(O)nc1C(=O)CCCCC(=O)OCC(=O)Nc1ccccn1 11.4 µM
NCCc1c(-c2ccccc2)n(-c2ccccc2)c2ccccc12 18.5 µM
Cc1ccc(NC(=O)CCCCCC2NC(=O)NC2C)cc1 (stereo not given) 13.9 µM
Cc1cc2c(=Cc3ccc(N(C)C)cc3)c3ccccc3n2[n+]1C 14.4 µM
Cc1ccc(S(=O)(=O)/N=C2\C=C(Nc3cccc(C(=O)O)c3)C(=O)c3ccccc32)c(C)c1 11.5 µM
CC(=O)c1ccc2c(c1)C1C=CCC1C(C(=O)O)N2 (stereo not given) 13.9 µM
CC1CCCC(C)N1/N=C/c1ccc(O)c(O)c1 (stereo not given) 10.9 µM
CN(C=[N+](C)C)c1cccc2c1C(=O)c1ccccc1C2=O 15.2 µM
CCN(CC)c1ccc2c(-c3ccc(S(=O)(=O)O)cc3S(=O)(=O)[O-])c3ccc(=[N+](CC)CC)cc-3oc2c1 14.9 µM
CC(C)c1ccc(S(=O)(=O)N2CCN(CC(=O)c3ccc(O)c(O)c3)CC2)cc1 14.6 µM
CC(C)c1ccc(S(=O)(=O)/N=C2\C=C(NS(=O)(=O)c3ccccc3)C(=O)c3ccccc32)cc1 11.3 µM
Cc1ccc(-n2[nH]c(C)c(/C=N/Nc3ccc([N+](=O)[O-])cc3[N+](=O)[O-])c2=O)cc1C 13.4 µM
CCN1/C(=C/c2ccc3cc(C)ccc3[n+]2CC)Sc2cc(C)c(C)cc21 19.3 µM and 11.4 µM
O=C(/C=C/c1ccc(O)c(O)c1)c1ccccc1O 20.7 µM
CC1=C/C(=C\c2ccc(Br)o2)C(=O)O1 25.7 µM
O=C(O)c1ccccc1N=N/C(=N/Nc1cc(S(=O)(=O)O)ccc1O)c1ccccc1 13.7 µM
O=C(COC(=O)c1ccccc1)Nc1ncc([N+](=O)[O-])s1 21.8 µM
O=C(Cc1nnc(NC(=O)c2ccccc2)s1)N/N=C\c1ccc(O)c(O)c1 10.6 µM
CC1COCC(C)N1C1=C(Cl)C(=O)c2ccccc2C1=O (stereo not given) 12.2 µM
O=C(CN1CCN(S(=O)(=O)c2ccc(Cl)cc2)CC1)c1ccc(O)c(O)c1 14.7 µM
Cc1ccccc1NC1=C/C(=N\S(=O)(=O)c2ccc(C(=O)O)cc2)c2ccccc2C1=O 11.8 µM
COCC/N=c1\scc(-c2ccco2)n1/N=C/c1ccc(O)c(O)c1O 11.7 µM
O=[N+]([O-])c1ccc(N2CCCC2)cc1N1CCCC1 18.9 µM
Nc1ccc(Nc2ccccc2)c(S(=O)(=O)O)c1 31.6 µM
Cc1cccc(C)c1N=Nc1c(C)cc(O)cc1C 20.6 µM
COc1cccc2c(SCC(=O)N/N=C/c3ccc(O)c(O)c3)cc(C)nc12 12.7 µM
O=S(=O)(O)c1cc(Cl)cc(N=Nc2ccc(O)cc2O)c1O 14.5 µM
Cc1ccc2[nH]c(/C(C#N)=C/c3ccc(O)c(O)c3)nc2c1 22.9 µM
COc1ccccc1-c1nnc2n1N=C(c1ccc(O)c(O)c1)CS2 18.5 µM
Cc1cc(C=O)c(C)n1-c1ccc(N2CCCCC2)c([N+](=O)[O-])c1 17.3 µM
CCS(=O)(=O)C1=NN2C(=N)/C(=C\c3ccc(SCc4ccco4)o3)C(=O)N=C2S1 18.7 µM
N=C1/C(=C/c2ccc(O)c(O)c2)C(=O)N=C2SC(CC(=O)N3CCCC3)=NN12 10.6 µM
CCN(CC)c1ccc(/C=C/c2ccc3ccc(OC)cc3[n+]2CC)cc1 11.4 µM
CN(C)c1ccc(CNCCC(Cc2ccccc2)c2ccco2)cc1 (stereo not given) 16.6 µM
COc1cc(OC)c(OC)cc1CCC(C)NCCC(c1ccccc1)c1ccccc1 (stereo not given) 11.1 µM
COc1ccc(S(=O)(=O)N2CCN(CC(=O)c3ccc(O)c(O)c3)CC2)cc1 12.5 µM
N#C/C(=C/c1ccc(O)c(O)c1)c1nc2ccccc2[nH]1 15 µM
O=C(Oc1ccccc1)c1cc(O)c(O)c(O)c1 17.2 µM
CSc1ccc(/C=N/Nc2cccc(C(=O)O)c2)cc1 12 µM
CCn1nc([N+](=O)[O-])c(C(C#N)c2nc3cc(C(F)(F)F)ccc3s2)c(Cl)c1=O (stereo not given) 22.2 µM
O=S(=O)(O)c1cc(O)c(N=Nc2ccc(O)cc2O)c2ccccc12 12.8 µM
CCN(c1ccccc1)S(=O)(=O)c1cc(C(=O)O)ccc1C 17.7 µM
O=C1N=C(Nc2ccccc2Cl)S/C1=C\c1cccc([N+](=O)[O-])c1O 17.4 µM
CC1=NN(c2ccccc2)C(=O)C1/C=C1\NC(=S)NC1=O (stereo not given) 28.8 µM
CC(C)(C)c1ccc(S(=O)(=O)/N=C2\C=C(NS(=O)(=O)c3ccccc3)C(=O)c3ccccc32)cc1 13 µM
O=C1NC(=O)/C(=C\c2ccc(O)cc2O)S1 18.9 µM
O=[N+]([O-])c1ccccc1/C=C\C=N\N1CCN(c2ccccc2)CC1 17.5 µM
CCc1ccc(S(=O)(=O)/N=C2\C=C(NS(=O)(=O)c3ccccc3)C(=O)c3ccccc32)cc1 15.7 µM
O=C(O)CCCNc1cc(N2CCN(C(=O)c3ccco3)CC2)c2noc3c2c1C(=O)c1ccccc1-3 11.2 µM
N#C/C(=C/c1ccc(O)c(O)c1)C(=O)NCc1ccc(Cl)cc1 14.6 µM
CN(C)C=O.O=C(O)c1ccccc1NS(=O)(=O)c1ccc(N/N=C/c2ccc(O)c(O)c2)c([N+](=O)[O-])c1 10.8 µM
O=C(O)CCNc1ccc(NCCC(=O)O)c2c1C(=O)c1ccccc1C2=O 11.8 µM
O=C1/C(=C\c2cccc(O)c2O)SC(=S)N1Cc1ccccc1 14.9 µM
CCCn1nc([N+](=O)[O-])c(C(C#N)c2nc3ccccc3s2)c(Cl)c1=O (stereo not given) 13.4 µM
Cc1ccc(C)c(S(=O)(=O)/N=C2\C=C(NS(=O)(=O)c3ccccc3)C(=O)c3ccccc32)c1 11.3 µM
